# Measurements taken from the supplement of paper PMC11060735.
# The whole screen tested about 1,800 compounds, of which about 50 (3%) showed activity. This is one part of a sample in which actives are shown more often than they occur.
# Test system: mouse p16Ink4a+/- lung fibroblasts (INKBRITE, bleomycin-injured)
# Test: percentage of GFP+ (p16Ink4a+) fibroblasts among all cells in well; higher = less depletion of p16Ink4a+ cells, active = 20 or less
# Details: 1 µM; 3 days
row,SMILES,percentage of GFP+
1,CO[C@H]1CCC(O[C@H]2C[C@H]([C@]3(C)CC[C@]4(C[C@H](O)[C@@H](C)[C@@H]([C@@H](C)/C=C(\C)C(=O)[C@H](C)C[C@H](C)C(=O)O)O4)O3)O[C@]3(O[C@@H]([C@H]4O[C@@](O)(CO)[C@H](C)C[C@@H]4C)C[C@@H]3C)[C@@H]2C)O[C@@H]1C (stereo not given in full) [Nanchangmycin],18.5% (active)
2,O=[N+]([O-])c1ncc[nH]1 [Azomycin],43.5% (inactive)
3,C[C@](O)(COc1ccc(C#N)cc1)C(=O)Nc1ccc(C#N)c(C(F)(F)F)c1,43.3% (inactive)
4,Cc1ccccc1-n1c(Cn2ncc3c(N)ncnc32)nc2cccc(C)c2c1=O,38.7% (inactive)
5,CCC1=C[C@@H]2CN3CCc4c([nH]c5ccccc45)[C@@](C(=O)OC)(C2)[C@@H]13 [Catharanthine],47.9% (inactive)
6,O=P1(NCCCl)OCCCN1CCCl (stereo not given) [Ifosfamide],45.7% (inactive)
7,CC(C)[C@]12O[C@H]1[C@@H]1O[C@]13[C@]1(O[C@H]1C[C@H]1C4=C(CC[C@@]13C)C(=O)OC4)[C@@H]2O [Triptolide],4.17% (active)
8,CN1c2ccccc2C(NCCCCCCC(=O)O)c2ccc(Cl)cc2S1(=O)=O (stereo not given) [Tianeptine],29.5% (inactive)
9,Cc1cc(C(=O)CN2CCCC2)c(C)n1-c1ccc(F)cc1,51.3% (inactive)
10,CCC1(C)CC(=O)NC(=O)C1 [Bemegride],48.1% (inactive)
11,C=CC[C@]1(O)CC[C@H]2[C@@H]3CCC4=CC(=O)CCC4=C3C=C[C@@]21C [Altrenogest],48.5% (inactive)
12,CN1CCC(c2c[nH]c3ccc(O)cc23)CC1,45.6% (inactive)
13,CCCN1C[C@H](CSC)C[C@@H]2c3cccc4[nH]cc(c34)C[C@H]21 [Pergolide],54.5% (inactive)
14,CN1CCN(c2nc3ccccc3nc2Cl)CC1,42.1% (inactive)
15,CC[C@@H]1[C@@H](C)O[C@@](O)([C@@H](C)[C@H](O)[C@H](C)[C@H]2OC(=O)/C=C/C=C/[C@H](C)[C@H]([C@@H](C)[C@@H](O)[C@H](C)[C@@]3(O)C[C@@H](O[C@H]4C[C@H](O)[C@H](O)[C@H](C)O4)[C@H](CC)[C@@H](C)O3)OC(=O)/C=C/C=C/[C@H]2C)C[C@H]1O[C@H]1C[C@H](O)[C@H](O)[C@H](C)O1 [Elaiophylin],11.1% (active)
